In all, about 320,000 compounds went through this assay and about 1,300 (0.41%) were called active. Roughly 3% stayed inconclusive and do not appear here. The rule behind the calls is not given here. Not all results are given here. Entries with a potency or affinity are not part of this list.
Experiment: growth inhibition of non-replicating M. tuberculosis (AID 488890);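 note: plate controls were DMSO cells for no effect and high antibiotic wells for full effect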
Conditions: Mycobacterium tuberculosis non-replicating, at 25 µM, stronger effect = higher value
For O=C(COC(=O)c1cccnc1Cl)Nc1cc(S(=O)(=O)N2CCOCC2)ccc1Cl, the inhibition was -5.03%. For O=C(CC1CCCCC1)NCC1CCCO1 (configuration not stated), the inhibition was 69.3%. In the case of Cc1ccc(N(Cc2cc3ccc(C)cc3[nH]c2=O)S(=O)(=O)c2ccccc2)c(C)c1, the inhibition is reported as 3.45%. Compound CCCCOC(=O)C1CCC[C@@H](C)N1 (some centres not stated) has an inhibition of -6.13%. CCCCOC(=O)C1CCCC(C)N1 (configuration not stated) gave an inhibition of 0.64%. With Cc1ccc(NC(=O)COC(=O)CN2C(=O)C3CCCCC3C2=O)cc1S(=O)(=O)N1CCOCC1 (configuration not stated) the inhibition was 6.8%. In the case of O=C1NCCCC1C(=O)N/N=C/c1cc([N+](=O)[O-])ccc1O (configuration not stated), the inhibition is reported as 15.8%. O=C(N/N=C/c1cc([N+](=O)[O-])ccc1O)NC12CC3CC(CC(C3)C1)C2 gave an inhibition of 54.2%. O=C(N/N=C/c1cc([N+](=O)[O-])ccc1O)C1C2CCCCC21 (configuration not stated) gave an inhibition of 77.2%. Work on CCNC(=O)C(=O)N/N=C/c1cc([N+](=O)[O-])ccc1O yielded an inhibition of 27.1%. CC1(C)Cc2nc3sc(C(N)=O)c(N)c3cc2CO1 showed an inhibition of -3.96%. O=C(CCC1CCCC1)NCCCNC(=O)CCC1CCCC1 showed an inhibition of 72.8%. Work on Cc1nc([N+](=O)[O-])c(Sc2nc3ccccc3n2C)n1Cc1ccccc1 yielded an inhibition of 70.5%. In the case of C=C(C)C(=O)Nc1cccc(C2=NOC3(C2)C[C@H](C(N)=O)N(C(=O)CC#N)C3)c1 (some centres not stated), the inhibition is reported as -3.19%. In the case of CCCCCCCCn1cc(C(C)=O)c(=O)[nH]c1=O, the inhibition is reported as 79.8%. With CCCCCCCCCn1cc(C(C)=O)c(=O)[nH]c1=O the inhibition was 71.1%. COc1ccc(-n2nc(C(=O)NCC(=O)O)c3ccccc3c2=O)cc1 gave an inhibition of -2.99%. In the case of COc1ccc(NC(=O)Nc2cccc(NC(C)=O)c2)c(OC)c1, the inhibition is reported as 15.4%. COCCNc1nnc(SCC(=O)NNC(=O)c2ccccc2)s1 showed an inhibition of -9.33%. In the case of COc1ccc(/C=C2/C(=O)N(c3ccccc3)N=C2C)cc1, the inhibition is reported as 0.19%. Work on CC(=O)Oc1ccc(/C=C2/C(=O)N(c3ccccc3)N=C2C)cc1 yielded an inhibition of 32.7%. Work on C(=N\N=C\c1ccccc1)/c1ccccc1 yielded an inhibition of 9.87%. In the case of CCc1nn(CCCC(=O)N2CCC(C)CC2)c(=O)c2cc3occc3n12, the inhibition is reported as 2.85%. Compound O=C(NCc1ccc(Cl)cc1)c1cnccn1 has an inhibition of 68.3%. O=C(NCc1ccncc1)c1cnccn1 showed an inhibition of -7.93%. In the case of NS(=O)(=O)c1ccc(CNC(=O)c2cnccn2)cc1, the inhibition is reported as -8.46%. With COc1ccc(CNC(=O)c2cnccn2)cc1 the inhibition was 66.2%. In the case of CSc1ccc(NC(=O)NCCCN2CCN(c3ccccc3F)CC2)cc1, the inhibition is reported as 50.5%. With Cc1cc(C)cc(NC(=O)C2C3C=CC4(O3)C2C(=O)N(CCCN2CCCCC2)C4C(=O)NC2CCCCC2)c1 (configuration not stated) the inhibition was 8.2%. Cc1cc(OC(=O)c2ccc(S(=O)(=O)N3CCCCC3)cc2)c([N+](=O)[O-])c(=O)[nH]1 gave an inhibition of -2.75%. Cc1cc(C(=O)OCC(=O)Nc2cc(Cl)ccc2C)c(C)o1 gave an inhibition of 0.98%. O=C(NCc1ccco1)c1ccc(NS(=O)(=O)c2cccc(F)c2)cc1 gave an inhibition of 29.2%. With CC(C)COc1ccc(C(=O)Nc2ccc(N3CCOCC3)cc2N2CCOCC2)cc1 the inhibition was 43%. In the case of COc1cccc2cc(-c3ccccc3)c(=O)oc12, the inhibition is reported as 54.4%. For COc1cccc2cc(-c3nnc(-c4ccccc4)o3)c(=O)oc12, the inhibition was 79.1%. O=c1oc2c(O)cccc2cc1-c1nc2ccccc2[nH]1 gave an inhibition of 7.2%. Work on COc1ccc(-c2cc3cccc(OC)c3oc2=O)cc1 yielded an inhibition of 24.1%. O=C(CNS(=O)(=O)c1ccc(Cl)c(C(F)(F)F)c1)NC1CCCCC1 gave an inhibition of 20.4%. CC(=O)CSc1nnc(Cc2ccc3c(c2)OCO3)o1 gave an inhibition of 73.1%. Work on N#CCSc1nnc(Cc2ccc3c(c2)OCO3)o1 yielded an inhibition of 73.3%. Cn1nc(-c2ccccc2)c(COC(=O)c2cccc(Cl)c2)c1S(=O)(=O)c1ccccc1 showed an inhibition of -7.33%. For O=C(Nc1ccc2nc(-c3ccccc3)oc2c1)c1ccco1, the inhibition was -0.45%. For CCCC(=O)Nc1cccc(-c2nc3ccccc3o2)c1, the inhibition was -1.01%. Compound CCCC(=O)Nc1cccc(-c2nc3cc(C)c(C)cc3o2)c1 has an inhibition of -4.03%. CC(C)C(=O)Nc1cccc(-c2nc3ccccc3o2)c1 showed an inhibition of 9.28%. O=C(Nc1cccc(-c2nc3ccccc3c(=O)o2)c1)c1ccccc1 showed an inhibition of 60.9%. Compound CC(=O)Nc1cccc(-c2nc3ccccc3o2)c1 has an inhibition of 8.44%. Compound CC(=O)Nc1ccc(-c2nc3ccccc3c(=O)o2)cc1 has an inhibition of 68.8%. For CCC(CC)C(=O)Nc1cccc(-c2nc3ccccc3o2)c1, the inhibition was -1.13%. Work on O=P(Oc1ccccc1)(Oc1ccccc1)C(O)c1ccc(Cl)cc1 (configuration not stated) yielded an inhibition of -12%. With COc1cccc(CN2CCNC(=O)C2CC(=O)NC2Cc3ccccc3C2)c1 (configuration not stated) the inhibition was -15.6%. Work on COc1ccc(C(=O)/C=C\N2CCOCC2)cc1 yielded an inhibition of 10.4%. COCCNC(=S)N1CCC(NC(=O)Nc2ccc(C)cc2)CC1 gave an inhibition of -2%. In the case of O=C(NCCCNC(=O)c1ccco1)c1ccc(F)cc1, the inhibition is reported as -2.4%. For CC(=O)N1N=C(c2ccc(Cl)cc2)CC1c1ccc([N+](=O)[O-])cc1 (configuration not stated), the inhibition was -10.2%. O=C(c1ccc([N+](=O)[O-])cc1)N1CCSC1c1ccc(Cl)cc1 (configuration not stated) gave an inhibition of 6.9%. In the case of COc1ccccc1CNC(=O)CCCn1nc(C)c2c(C)n(-c3ccccc3)nc2c1=O, the inhibition is reported as 5.28%. In the case of O=C(CNC(=O)N1CC(=O)Nc2ccccc21)Nc1cc(Cl)ccc1Cl, the inhibition is reported as 5.7%. With CN1C(=O)N(C)C(c2ccccc2Cl)C2=C1CC(C)(C)CC2=O (configuration not stated) the inhibition was 1.21%. O=C(O)c1ccc(N=N/C(=N\Nc2ccc(C(=O)O)cc2)c2ccccc2)cc1 gave an inhibition of 29.9%. Compound Brc1ccc(N/N=C(/N=Nc2nn[nH]n2)c2ccccc2)cc1 has an inhibition of 76.2%. In the case of CCOC(=O)c1nc(C)nc(Sc2n[nH]c(-c3cc(C(F)(F)F)cc(C(F)(F)F)c3)n2)c1C, the inhibition is reported as 46.5%. O=C(O)c1ccccc1C(=O)Nc1ccc(S(=O)(=O)NC2CCCCC2)cc1 gave an inhibition of -4.02%. Compound CCC(C)C(NC(=O)c1ccccc1NC(=O)c1ccc(OC)cc1)C(=O)NCCCn1ccnc1 (configuration not stated) has an inhibition of 7.04%. Compound CC1(N(O)/C=C2\C=CC=CC2=O)CCCCC1=O (configuration not stated) has an inhibition of 3.64%. Work on O=C(CN1CCN(S(=O)(=O)c2ccccc2F)CC1)Nc1ccccc1C(=O)c1ccccc1 yielded an inhibition of 27.9%. Work on Cc1onc(-c2ccccc2Cl)c1C(=O)O/N=C(\N)c1ccccc1 yielded an inhibition of 10.2%. With Cc1onc(-c2cccc(Cl)c2Cl)c1C(=O)O/N=C(\N)c1ccc([N+](=O)[O-])o1 the inhibition was 60%. Work on Cc1onc(-c2c(Cl)cccc2Cl)c1C(=O)O/N=C(\C#N)c1c(Cl)cccc1Cl yielded an inhibition of 4.59%. C/C(=N\OC(=O)c1c(-c2c(F)cccc2Cl)noc1C)c1nccs1 showed an inhibition of 4.04%. For O=C(O)c1cccc2c1C(=O)c1ccc(-c3ccc(OC(F)(F)F)cc3)cc1S2(=O)=O, the inhibition was -2.64%. O=[N+]([O-])c1cc(/C=N/OCc2c(Cl)cccc2Cl)ccc1N1CCOCC1 showed an inhibition of 22.5%. For CCOC(=O)N1CCN(c2ccc(Cl)c(Cl)c2)CC1, the inhibition was 75.6%. Work on COC(=O)N1CCN(c2ccc(Cl)c(Cl)c2)CC1 yielded an inhibition of 39%. Work on Cc1cc(Cl)c(S(=O)(=O)N2CCN(c3cccc(C)c3C)CC2)cc1OCC(N)=O yielded an inhibition of 6.33%. Work on COC(=O)c1[nH]c2ccc(C)cc2c1NC(=O)C1=COCCO1 yielded an inhibition of 2.53%. For COc1ccc(C(=O)NCCNC(=O)c2ccccn2)cc1, the inhibition was -3.54%. Compound O=C(N/N=C(\c1ccccc1)c1cccnc1)c1ccc(O)cc1 has an inhibition of -6.44%. Work on COc1cc(C(=O)N/N=C(\c2ccccc2)c2ccccn2)cc(OC)c1OC yielded an inhibition of 43.4%. Compound C/C(=N/NC(=O)CNC(=O)c1ccccn1)c1cccc([N+](=O)[O-])c1 has an inhibition of -4.01%. Compound COc1ccc(C(=O)NNC(=O)c2ccccn2)cc1 has an inhibition of 12.8%. For COc1cccc(C(=O)NCCNC(=O)c2ccccn2)c1, the inhibition was -10.9%. O=C(N/N=C(\c1ccccc1)c1cccnc1)c1cc(O)ccc1O gave an inhibition of 30.3%. O=C(c1cccc([N+](=O)[O-])c1)c1ccccn1 gave an inhibition of 2.21%. C(=N\N1CCN(Cc2ccccc2)CC1)/c1ccc(-c2ccccc2)cc1 gave an inhibition of 43%. With Cc1ccc(CNC(=O)Cn2nnc(C(=O)Nc3cccc(C)c3C)c2N)cc1 the inhibition was -3.98%. Compound CC(C)c1ccccc1NC(=O)c1ccccc1NC(=O)C1CCCCC1 has an inhibition of -1.84%. Work on COc1ccc(C)cc1-n1nnnc1SCC(=O)Nc1cccnc1Cl yielded an inhibition of 17.6%. Work on O=C(NCC(=O)N1CCN(c2ccccn2)CC1)c1ccc(Br)o1 yielded an inhibition of -3.21%. In the case of Cc1ccc(COC(=O)NCc2cccnc2)cc1, the inhibition is reported as 4.06%. In the case of Cc1cc(C)c(C)c(S(=O)(=O)Nc2ccc(C(=O)N3CCCC3)cc2)c1C, the inhibition is reported as 5.64%. Work on O=[N+]([O-])c1ccc2nonc2c1Nc1cccc(F)c1 yielded an inhibition of 32.1%. Work on O=C(CCCN1CCC(c2ccccc2)C1)c1ccc2c(c1)OCCO2 (configuration not stated) yielded an inhibition of 12.3%. COc1cc(C(=O)N2CCN(C(=O)c3ccccc3)CC2)cc(OC)c1OC gave an inhibition of -17.1%. COc1ccc(-n2nc3c(c2NC(=O)c2ccco2)CS(=O)(=O)C3)cc1 gave an inhibition of 3.65%. Work on CC(/C=N/N1CCN(c2ccc(C)cc2)CC1)=C\c1ccccc1 yielded an inhibition of 10.7%. COc1ccccc1N1CCN(C(=O)c2sc3nc(-c4ccc(F)cc4)cn3c2C)CC1 gave an inhibition of 40.2%. In the case of CC(=O)N1CCN(C(=O)c2ccc(-c3ccccc3Cl)o2)CC1, the inhibition is reported as 5.06%. NC(=O)C1CCN(C(=O)c2ccc(-c3ccccc3Cl)o2)CC1 showed an inhibition of -8.98%. With CC(C)OP(=O)(OC(C)C)C(Nc1ccccn1)c1ccc(F)cc1 (configuration not stated) the inhibition was -0.14%. For O=C(Cn1cnc2c(nnn2Cc2ccc(Cl)cc2)c1=O)OCc1ccccc1, the inhibition was -1.54%. O=C(Nc1nccs1)C(Cl)(Cl)Cl showed an inhibition of 5.95%. Compound Cc1cc(C)c2ccc(C(=O)O)nc2c1O has an inhibition of 15.6%. With Cc1cc(C)c2ccc(N)nc2c1O the inhibition was 41.3%. Compound CC(=N/O)/C(C)=N\NC(=O)c1ccccn1 has an inhibition of 33%. With O=C(Nc1ncccn1)c1ccc([N+](=O)[O-])cc1 the inhibition was 34%. With O=C(Nc1ccccn1)c1ccco1 the inhibition was 2.01%. Compound Cc1cccnc1NC(=O)c1ccc([N+](=O)[O-])o1 has an inhibition of 70.2%. O=C(NNC(=O)c1ccc([N+](=O)[O-])o1)c1ccccc1 showed an inhibition of 70%. O=C1CN(C(=O)CSc2nnnn2-c2ccc(Cl)cc2)c2ccccc2N1 gave an inhibition of 20.5%. With CC(OC(=O)C1CCN(S(=O)(=O)c2ccc(Cl)cc2)CC1)C(=O)NC1CCCCC1C (configuration not stated) the inhibition was 17.7%. COc1ccc(-c2sc3ccc(N4CCOCC4)cc3c2C#Cc2ccsc2)cc1 gave an inhibition of 36.8%.
